SmPrx2 inh: blocks S. mansoni peroxiredoxin 2 enzymatic activity; S. mansoni Prx2 activity coupled to TGR/GSH (TGR is thioredoxin glutathione reductase), NADPH fluorescence loss, qHTS; Potency, µM; 65,000 tested, 0.07% active; AID 448
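Purified S. mansoni TGR and Prx2 in pH 7.4 phosphate buffer with EDTA and Tween-20 were preincubated with compounds for 15 min. Further NADPH/GSH was added, then a 2.5 mM H2O2 aliquot initiated turnover, followed kinetically by NADPH fluorescence.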
AmpC det inh: blocks E. coli AmpC beta-lactamase in presence of detergent; purified AmpC, nitrocefin hydrolysis with detergent; P00811; Potency, µM (top dose mostly 28.7 µM), for the others: at the highest dose activity change, negative = inhibition; 71,000 tested, 0.09% active; active = well fitted curve in the direction sought with a large enough effect; inconclusive = small, poorly fitted or top-dose-only effect; also: % is scaled to controls: 0 for no effect and ±100 for the full control effect
Target sequence (P00811 whole entry, looked up): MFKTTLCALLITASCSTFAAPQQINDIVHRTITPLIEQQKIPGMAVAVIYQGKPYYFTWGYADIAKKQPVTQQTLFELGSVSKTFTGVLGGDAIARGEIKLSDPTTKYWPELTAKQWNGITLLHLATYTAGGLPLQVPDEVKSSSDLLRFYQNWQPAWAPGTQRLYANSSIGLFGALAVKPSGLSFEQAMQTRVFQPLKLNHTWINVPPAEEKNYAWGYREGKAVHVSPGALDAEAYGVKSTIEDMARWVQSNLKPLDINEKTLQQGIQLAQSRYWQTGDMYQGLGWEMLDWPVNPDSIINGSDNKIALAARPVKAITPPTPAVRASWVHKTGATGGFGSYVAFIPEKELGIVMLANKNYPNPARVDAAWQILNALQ
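E. coli AmpC (5.3 nM) in 20 mM phosphate pH 7.0 with 0.01% Triton X-100, preincubated 15 min RT with compound; nitrocefin (2 uL of 800 uM stock) hydrolysis followed by 480 nm absorbance every 20 s over 4 min.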
Anthrax LT inh: anthrax lethal toxin internalization inhibition; Cells, anthrax lethal toxin internalization, FRET ratio (460/530); Potency, µM (titrated, usually from 40 µM), inactives show at the highest dose activity change, negative = inhibition, hits mostly inhibitors; 70,000 tested, 0.67% active; AID 912; also: % is scaled to controls: 0 for no effect and ±100 for the full control effect; nearly all actives have a fitted effect of over 50% in size
AmpC inh no det: inhibitors of E. coli AmpC beta-lactamase without detergent; P00811; AmpC nitrocefin hydrolysis, absorbance 480 nm, no detergent; Potency, µM (top dose mostly 28.7 µM), for the others: at the highest dose activity change, negative = inhibition; 71,000 tested, 1.8% active; AID 585; also: % of control where 0% means no effect
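AmpC, 20 mM phosphate pH 7.0; 15 min cpd preinc, RT; start with nitrocefin (800 uM stock); A480 kinetic read, 20 s intervals, 4 min. No-enzyme wells = negative control.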
Numbers without * were called inactive; ? = inconclusive; / = no result given; ! = a repeat was not active; [ ] = dose if it differs, or a comment. An excerpt weighted towards active compounds, which were near 2.4% of everything screened. Unless noted, calls follow the shape of the full dose curve. Potency is read from the fitted curve at half-maximal effect.

SMILES | SmPrx2 inh | AmpC det inh | Anthrax LT inh | AmpC inh no det
CCOc1ccc(-n2c(Cc3cc(=O)[nH]c(=O)[nH]3)nnc2SC(C)C)cc1 | >57 | 24.2% | ? | 12.3%
S=C(Nc1ccccc1)Nc1ccccc1C#Cc1ccccc1 | >11.4 | -0.3% | ? | 5.01µM*
CC(C)[C@H](CO)Nc1nc(Nc2cccc(Cl)c2)c2ncn(C(C)C)c2n1 | >57 | 12.7% | 12.6µM* | 106.9%
C[C@H](Cc1ccc(O)c(O)c1)[C@@H](C)Cc1ccc(O)c(O)c1 | >57 | -5.0% | 15.8µM*! | -23.7%
COCC#Cc1ccc(C2NC(C(=O)O)CCC2C)cc1 (configuration not stated) | / | / | -7.4%[8 µM] | /
c1ccc(CN2CCN(CCCNc3ccc4nnc(-c5ccccc5)n4n3)CC2)cc1 | >57 | 7.5% | ? | 120.4%
COc1ccc(CCNc2oc(COc3ccccc3Cl)nc2C#N)cc1OC | >57 | 13.1% | 15.8µM* | 50.9%
O=C(Nc1ccc(S(=O)(=O)NCc2ccccc2)cc1)Nc1ccc2c(c1)OCO2 | >57 | -2.1% | ? | 10µM*
CCOc1ccc(N(CC(=O)N2CC=C(c3ccccc3)CC2)S(=O)(=O)c2c(C)noc2C)cc1 | >57 | 11.4% | ? | 3.98µM*[single pt active]
Nc1nc(C(=O)N2CCOCC2)nn1C(=O)c1ccc(Cl)cc1 | >57 | 11.9% | 2.7% | 3.98µM*[single pt active]
COc1ccc(OCCSc2ncnc3nc[nH]c23)cc1 | >57 | 11.4% | -6.6% | 3.98µM*[single pt active]
CC(C)(C)NC(=O)c1cccc(NC(=O)c2ccc(NC(=O)c3ccco3)cc2)c1 | >57 | -2.0% | ? | 4.3%
CN(CCc1ccc(Cl)c(Cl)c1)[C@H]1CCCC[C@H]1N1CCCC1 | >57 | -5.9% | 25.1µM* | 42.1%
Fc1ccccc1N1CCN(CCCNc2ccc3nncn3n2)CC1 | >57 | 15.4% | -14.1% | 3.98µM*[single pt active]
CCOC(=O)N1CCC(NC(=O)c2ccc(CS(=O)(=O)c3ccc(OC)cc3)o2)CC1 | >57 | 13.2% | 6.6% | 3.98µM*[single pt active]
CCCCN(C)S(=O)(=O)c1ccc(C(=O)Nc2nnc(-c3cccs3)o2)cc1 | >57 | -0.6% | -4.3% | 15.8µM*
N[C@H](Cn1oc(=O)[nH]c1=O)C(=O)O | >57 | -4.7% | 4.3% | 5.7%
COc1ccccc1S(=O)(=O)Cc1ccc(C(=O)NCc2cccs2)o1 | >57 | -8.8% | / | -2.5%
O=C(CC1Oc2ccccc2NC1=O)NCCCN1CCOCC1 (configuration not stated) | >57 | 9.2% | 7.5% | 2.1%
C=C[C@@]1(C)CC(=O)[C@@]2(O)[C@@]3(C)[C@H](O)CCC(C)(C)[C@@H]3[C@H](O)[C@H](OC(C)=O)[C@]2(C)O1 | >25.6 | 0.4% | -12.3% | 15.7%
O=C(Nc1ccccc1)c1ccc2nc(-c3ccco3)c(-c3ccco3)nc2c1 | >57 | -6.7% | ? | -3.3%
Clc1ccc(-c2nnc(SCc3nc(-c4ccccc4)no3)o2)cc1 | >57 | 11.2% | ? | 3.98µM*[single pt active]
CCCCNC(=O)Cn1c(=O)n(C)c2ccccc21 | >57 | 9.3% | -11.6% | 3.98µM*[single pt active]
Cc1cc(C)n2nc(S(=O)(=O)NCCc3ccccc3)nc2n1 | >57 | 13.7% | -9.7% | 3.98µM*[single pt active]
C[C@@H](N)/C(N)=N/O | >57 | -0.9%[5.75 µM] | -0.6%[8 µM] | 4.1%[5.75 µM]
SMILES | SmPrx2 inh | AmpC det inh | Anthrax LT inh | AmpC inh no det
C[C@@H]1O[C@@H](O[C@H]2C[C@@H](O)[C@]3(CO)[C@@H]4[C@@H](O)C[C@]5(C)[C@H]([C@@H]6COC(=O)C6)CC[C@@]5(O)[C@H]4CC[C@@]3(O)C2)[C@H](O)[C@H](O)[C@@H]1O | >25.6 | 2.3% | ? | 7.3%
COc1ccc(Cc2nc(-c3cccs3)no2)cc1OC | >57 | 5.6% | -15.4% | 3.98µM*[single pt active]
O=C(NCc1ccc2c(c1)OCO2)c1cccc(C(=O)NCc2ccc3c(c2)OCO3)c1 | / | 0.1% | ? | ?
COC(=O)C(CC(=O)c1ccc(Br)cc1)n1ccnc1 (configuration not stated) | >57 | -4.1% | 12.6µM* | 7.0%
Cc1ccnc(NC2c3ccccc3C(=O)N2Cc2ccccc2Cl)c1 (configuration not stated) | >57 | 12.5% | -5.8% | 3.98µM*[single pt active]
O=C(Oc1cc2oc(=O)c3c(c2cc1Cl)CCCC3)c1ccco1 | 18.7* | 6.9% | ? | -6.6%
Cc1ccc2c(c1)NC(=O)C(CC(=O)NCc1cccnc1)O2 (configuration not stated) | >57 | 9.9% | -25.1% | 3.98µM*[single pt active]
CCNc1ncc2nc(-c3cccc(C#N)c3)c(=O)n(Cc3cccc(OC)c3)c2n1 | >57 | -2.2% | ? | -6.1%
